GDH-TPI counter-1: GDH-TPI coupled enzyme inhibition counter-screen; GDH-TPI coupled enzyme counterscreen, NADH absorbance; inhibition, % at 4.8 µM; hit rate 1.2% among 360,000; in the data active means inhibition above about 30%;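 further: 0% = DMSO wells and 100% = wells lacking the enzyme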
Mtb FBA inh: Mtb fructose-bisphosphate aldolase inhibition; P9WQA3; purified M. tuberculosis FBA, fluorescence read-out; inhibition, % at 1 µM; hit rate 2.3% among 360,000; in the data active means inhibition above about 27%;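 further: 0% = vehicle and 100% = reference inhibitor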
Yp Topo-I inh: blocks Yersinia pestis topoisomerase I activity; Y. pestis Topo-I cleavage product accumulation, plate reader; AID 504884; hit rate 0.064% among 360,000; activity, % at 10 µM; in the data active means activity above about 50%, passing the limit was not always enough
PrPC TRFRET: reduces human prion protein on the cell surface. P04156. inhibition, % at 13.8 µM. AID 720596. hit rate 0.43% among 370,000. cell surface PrPC, TR-FRET read-out; in the data active means inhibition above about 24%; further: 0% = median of the test wells and 100% = reference compound wells
TcdB GH inh: TcdB glycohydrolase inhibition; P18177; TcdB glycohydrolase enzymatic assay, plate reader; inhibition, % at 9.99 µM; hit rate 0.24% among 350,000
Target sequence (P18177 whole entry, looked up): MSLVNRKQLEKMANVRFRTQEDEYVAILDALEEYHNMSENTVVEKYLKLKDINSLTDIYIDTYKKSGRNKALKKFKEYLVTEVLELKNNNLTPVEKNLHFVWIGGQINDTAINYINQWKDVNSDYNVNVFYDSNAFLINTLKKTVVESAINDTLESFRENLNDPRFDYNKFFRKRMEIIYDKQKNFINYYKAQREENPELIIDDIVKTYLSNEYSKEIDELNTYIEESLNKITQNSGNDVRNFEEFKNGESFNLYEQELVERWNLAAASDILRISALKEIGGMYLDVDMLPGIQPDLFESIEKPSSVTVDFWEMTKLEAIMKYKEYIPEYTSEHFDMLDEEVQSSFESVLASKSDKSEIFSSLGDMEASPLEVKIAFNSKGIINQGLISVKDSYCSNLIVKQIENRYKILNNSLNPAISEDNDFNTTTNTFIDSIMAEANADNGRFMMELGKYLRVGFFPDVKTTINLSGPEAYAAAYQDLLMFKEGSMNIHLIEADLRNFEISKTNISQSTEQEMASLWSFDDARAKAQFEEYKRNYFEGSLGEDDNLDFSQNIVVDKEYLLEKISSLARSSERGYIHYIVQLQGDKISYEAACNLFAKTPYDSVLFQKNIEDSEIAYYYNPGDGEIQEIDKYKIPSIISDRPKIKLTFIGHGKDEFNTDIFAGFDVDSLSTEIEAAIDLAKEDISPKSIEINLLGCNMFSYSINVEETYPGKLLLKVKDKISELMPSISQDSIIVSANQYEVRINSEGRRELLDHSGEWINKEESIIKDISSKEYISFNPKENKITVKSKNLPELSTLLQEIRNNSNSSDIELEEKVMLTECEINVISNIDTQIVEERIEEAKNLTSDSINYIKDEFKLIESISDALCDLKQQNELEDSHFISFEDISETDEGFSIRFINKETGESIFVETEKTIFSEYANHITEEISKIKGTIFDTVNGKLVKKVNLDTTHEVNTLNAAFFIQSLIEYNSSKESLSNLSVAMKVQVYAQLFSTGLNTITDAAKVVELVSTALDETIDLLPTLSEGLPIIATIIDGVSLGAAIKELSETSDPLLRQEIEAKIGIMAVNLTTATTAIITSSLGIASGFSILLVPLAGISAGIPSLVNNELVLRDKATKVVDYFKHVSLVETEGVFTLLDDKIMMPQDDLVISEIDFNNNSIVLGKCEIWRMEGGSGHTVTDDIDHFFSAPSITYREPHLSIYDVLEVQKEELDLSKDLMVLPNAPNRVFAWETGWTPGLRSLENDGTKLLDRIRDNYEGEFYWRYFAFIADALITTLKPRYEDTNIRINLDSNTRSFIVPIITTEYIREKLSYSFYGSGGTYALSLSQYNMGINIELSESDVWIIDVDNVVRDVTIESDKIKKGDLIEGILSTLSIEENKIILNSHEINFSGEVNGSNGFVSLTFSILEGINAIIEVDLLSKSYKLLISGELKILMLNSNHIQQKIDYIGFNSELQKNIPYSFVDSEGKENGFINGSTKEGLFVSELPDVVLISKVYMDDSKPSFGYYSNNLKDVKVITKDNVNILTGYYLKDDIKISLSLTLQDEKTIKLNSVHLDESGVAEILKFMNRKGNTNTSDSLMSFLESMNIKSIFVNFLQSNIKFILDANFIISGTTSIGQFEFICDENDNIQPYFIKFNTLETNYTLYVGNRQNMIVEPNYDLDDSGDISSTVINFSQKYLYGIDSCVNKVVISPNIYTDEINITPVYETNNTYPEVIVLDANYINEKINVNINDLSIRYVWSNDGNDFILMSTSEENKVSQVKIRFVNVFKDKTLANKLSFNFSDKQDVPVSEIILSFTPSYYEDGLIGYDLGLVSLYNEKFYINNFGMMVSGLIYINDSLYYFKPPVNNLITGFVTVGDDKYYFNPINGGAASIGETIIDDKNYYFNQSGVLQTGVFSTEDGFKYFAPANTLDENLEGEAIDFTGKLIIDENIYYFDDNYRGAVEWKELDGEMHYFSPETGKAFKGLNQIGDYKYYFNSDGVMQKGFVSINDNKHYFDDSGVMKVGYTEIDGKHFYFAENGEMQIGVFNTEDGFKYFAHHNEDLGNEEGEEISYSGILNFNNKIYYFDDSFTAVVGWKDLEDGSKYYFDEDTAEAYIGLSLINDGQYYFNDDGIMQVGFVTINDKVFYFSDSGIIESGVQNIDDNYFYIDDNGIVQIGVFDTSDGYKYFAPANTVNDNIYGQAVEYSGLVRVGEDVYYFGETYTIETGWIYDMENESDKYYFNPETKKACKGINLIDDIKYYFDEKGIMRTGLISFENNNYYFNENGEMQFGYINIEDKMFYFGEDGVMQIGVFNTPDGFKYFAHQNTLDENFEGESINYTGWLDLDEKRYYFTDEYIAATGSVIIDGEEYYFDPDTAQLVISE
Mtb FBA confirm: Mtb FBA inhibition, confirmed; shares compounds with Mtb FBA inh; AID 651616; purified M. tuberculosis FBA, fluorescence read-out; hit rate 78% among 5,600; inhibition, % at 1 µM; in the data active means inhibition above about 27%;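 further: 0% = vehicle wells and 100% = reference inhibitor wells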
GDH-TPI counter-2: counter-screen for M. tuberculosis FBA inhibitors: GDH-TPI coupled enzyme inhibition. shares compounds with Mtb FBA inh. GDH-TPI coupled enzyme counterscreen, fluorescence. inhibition, % at 1 µM. hit rate 81% among 5,600
Starred values were filed as active, the others as inactive. Hits are enriched below; roughly 3.2% of the tested compounds scored in any of these assays. Unless noted, no stated cut-off is given here; in the data, active means inhibition above about 10%; inactive means the rest.

Results for COc1ccc(S(=O)(=O)Nc2ccccc2C(=O)Nc2nc(-c3ccc(F)cc3)cs2)cc1OC ?
GDH-TPI counter-1: 10.8; Mtb FBA inh: 32.8*; Yp Topo-I inh: 15.9; PrPC TRFRET: 10.8; Mtb FBA confirm: 92.4*; GDH-TPI counter-2: 67.9*

Results for CC(=O)N(C)C1(c2nnnn2CCOC(=O)Nc2ccc(Cl)cc2)CCCCC1 ?
GDH-TPI counter-1: -15.1; Mtb FBA inh: 52.2*; Yp Topo-I inh: 9.9; PrPC TRFRET: 1.7; Mtb FBA confirm: 12.7; GDH-TPI counter-2: 4.4

What do the screens show for `CC1=CC=CC2=NC(=O)CC(C)(C(=O)N(CC(=O)NC3CCCC3)c3ccc(F)cc3)N12` (stereo unspecified)?
GDH-TPI counter-1: 8.1; Mtb FBA inh: 95.2*; Yp Topo-I inh: -8.1; PrPC TRFRET: 9.3; TcdB GH inh: 0.8; Mtb FBA confirm: active; GDH-TPI counter-2: active

Results for C[C@H](CO)N1C[C@H](C)[C@@H](CN(C)S(=O)(=O)c2ccc(F)cc2)Oc2c(NS(=O)(=O)c3cccs3)cccc2C1=O ?
TcdB GH inh: -1.0

What do the screens show for `O=C(Nc1nnc2n1CCS2)c1ccc(Br)o1`?
GDH-TPI counter-1: -7.6; Mtb FBA inh: 104.6*; Yp Topo-I inh: 5.7; PrPC TRFRET: 1.8; TcdB GH inh: -0.5; Mtb FBA confirm: 127.4*; GDH-TPI counter-2: 76.2*

What do the screens show for `COC(=O)c1c(C(=O)c2ccc(Br)cc2)n(C)c2ccccc12`?
GDH-TPI counter-1: 7.3; Mtb FBA inh: 2.1; Yp Topo-I inh: 14.8; PrPC TRFRET: -3.5; TcdB GH inh: 0.3

Results for CCOc1ccc2[nH]c3c(NCCc4ccc(OC)c(OC)c4)ncnc3c2c1 ?
GDH-TPI counter-1: 16.0; Mtb FBA inh: 31.8*; Yp Topo-I inh: -16.3; PrPC TRFRET: 13.1; TcdB GH inh: 7.6; Mtb FBA confirm: 181.1*; GDH-TPI counter-2: 146.7*

How did Cc1ccc(-n2ncc3c(NCCCN4CCCC4=O)ncnc32)c(C)c1 do in these assays?
GDH-TPI counter-1: 2.8; Mtb FBA inh: 2.3; Yp Topo-I inh: 9.1; PrPC TRFRET: 6.8; TcdB GH inh: 0.8

How did COc1ccc(OC)c(NC(=O)c2cnc3n(c2=O)CCS3)c1 do in these assays?
GDH-TPI counter-1: 23.2; Mtb FBA inh: -0.3; Yp Topo-I inh: -7.6; PrPC TRFRET: 8.3; TcdB GH inh: 1.9

Results for CCNC(=O)C[C@H]1CC[C@H]2[C@H](COc3ccc(NC(=O)C4CCCCC4)cc3C(=O)N2C)O1 ?
TcdB GH inh: -1.1

What do the screens show for `O=C(C[C@@H]1C[C@@H]2c3cc(NC(=O)NC4CCCCC4)ccc3O[C@@H]2[C@H](CO)O1)NCc1ccccc1`?
TcdB GH inh: -0.3

How did CCOC(=O)c1cc(-c2ccc(OC(F)F)cc2)nc2c1c(=O)[nH]c(=O)n2C do in these assays?
GDH-TPI counter-1: 9.6; Mtb FBA inh: 50.0*; Yp Topo-I inh: -4.8; PrPC TRFRET: -6.7; Mtb FBA confirm: 159.1*; GDH-TPI counter-2: 130.0*

How did COc1ccc(C(=O)Nc2cc(Cl)ccc2OC(=O)c2ccc(OC)cc2)cc1 do in these assays?
GDH-TPI counter-1: 10.2; Mtb FBA inh: 3.0; Yp Topo-I inh: 0.7

Results for O=c1ccc2cc3c4c(c2o1)CCCN4CCC3 ?
GDH-TPI counter-1: 0.0; Mtb FBA inh: 54.4*; Yp Topo-I inh: -13.5; PrPC TRFRET: -13.4; TcdB GH inh: -0.6; Mtb FBA confirm: 62.1*; GDH-TPI counter-2: 59.7*

What do the screens show for `O=C(CN1C(=O)NC2(CCCCC2)C1=O)Oc1ccc2c(C(F)(F)F)cc(=O)oc2c1`?
GDH-TPI counter-1: 6.5; Mtb FBA inh: 31.2*; Yp Topo-I inh: -3.9; PrPC TRFRET: 2.6; TcdB GH inh: -7.7; Mtb FBA confirm: 106.7*; GDH-TPI counter-2: 70.5*

Results for CSc1nc(-c2ccccc2)c(-c2ccccc2)[nH]1 ?
GDH-TPI counter-1: -5.5; Mtb FBA inh: 49.5*; Yp Topo-I inh: 3.5; PrPC TRFRET: -6.9; Mtb FBA confirm: 7.4; GDH-TPI counter-2: -4.2

What do the screens show for `O=S(=O)(Nc1ccc(-c2cn3c(n2)SCC3)cc1)c1cccs1`?
GDH-TPI counter-1: 12.4; Mtb FBA inh: 0.3; Yp Topo-I inh: -1.4; PrPC TRFRET: -5.0; TcdB GH inh: 0.9

What do the screens show for `COC(=O)c1cc(COc2ccc3ccc(=O)oc3c2)c(C)o1`?
GDH-TPI counter-1: 18.6; Mtb FBA inh: 36.0*; Yp Topo-I inh: 3.3; PrPC TRFRET: -3.6; Mtb FBA confirm: 7.8; GDH-TPI counter-2: 1.1

How did CCc1ccn2cc(-c3ccc4c(c3)OCO4)nc2c1 do in these assays?
GDH-TPI counter-1: 12.6; Mtb FBA inh: 91.3*; Yp Topo-I inh: 3.1; PrPC TRFRET: -1.3; TcdB GH inh: 5.8; Mtb FBA confirm: 64.9*; GDH-TPI counter-2: 43.2*

What do the screens show for `CCCNC(=O)C[C@H]1CC[C@@H]2[C@@H](COc3ccc(NS(=O)(=O)c4ccccc4C)cc3C(=O)N2C)O1`?
TcdB GH inh: 1.0

What do the screens show for `CCOc1ccc(C2C(C(=O)OC)=CN(C(C)c3ccccc3)C=C2C(=O)OC)cc1` (stereo unspecified)?
GDH-TPI counter-1: -4.1; Mtb FBA inh: 70.6*; Yp Topo-I inh: 42.2; PrPC TRFRET: 7.0; TcdB GH inh: 0.3; Mtb FBA confirm: active; GDH-TPI counter-2: active

What do the screens show for `CCCS(=O)(=O)NCCc1csc(-c2ccc(OC)c(OC)c2)n1`?
GDH-TPI counter-1: 5.0; Mtb FBA inh: 34.7*; Yp Topo-I inh: 16.4; PrPC TRFRET: 3.2; TcdB GH inh: -1.7; Mtb FBA confirm: 92.5*; GDH-TPI counter-2: 77.6*

What do the screens show for `COc1ccc(S(=O)(=O)Nc2ccc3c(c2)CC(=O)N([C@@H](C)CO)C[C@H](C)[C@H](CN(C)Cc2ccc4c(c2)OCO4)O3)cc1`?
TcdB GH inh: -3.3

How did O=C(NCc1ccco1)c1cc2cc3ccc(Cl)cc3nc2o1 do in these assays?
GDH-TPI counter-1: 22.4; Mtb FBA inh: 2.2; Yp Topo-I inh: -2.1; PrPC TRFRET: 1.8

Results for COc1cc(C(=O)N/N=C/c2ccc(OC(=O)c3ccccc3)c(OC)c2)ccc1O ?
GDH-TPI counter-1: 15.9; Mtb FBA inh: 1.5; Yp Topo-I inh: 10.3; PrPC TRFRET: 2.8; TcdB GH inh: 1.1

How did Cc1nn(-c2ccccn2)c(N)c1N=O do in these assays?
GDH-TPI counter-1: 15.7; Mtb FBA inh: -6.8; Yp Topo-I inh: -3.2; PrPC TRFRET: -17.5; TcdB GH inh: -2.1

What do the screens show for `COc1ccc(S(=O)(=O)Nc2ccc3c(c2)C(=O)N([C@H](C)CO)C[C@H](C)[C@H](CN(C)C(=O)Nc2ccc(F)cc2)O3)cc1`?
TcdB GH inh: -1.1

High-throughput results: PubChem, several laboratories
